S1P3 antagonist – S1P3 receptor antagonists, primary screen, cell-based. hit rate 0.27% among 170,000. CHO S1P3 NFAT-BLA reporter, FRET fluorescence, antagonist mode. inhibition, % at 4.98 µM. Sphingosine 1-phosphate receptor 3 (Homo sapiens), Q99500;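 active means inhibition above the plate cutoff, the mean inhibition of test wells on that plate plus 3 SD, cut at about 28% in these data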;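 further: cells challenged with S1P at its EC80 of 0.8 µM; blue over green emission ratio from cleaved BLA substrate after 4 h stimulation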
EP2 modulator – EP2 receptor modulators, cAMP readout, primary screen, cell-based, HTRF cAMP, PGE2 stimulation. EP2-expressing cells, cAMP HTRF FRET, PGE2 co-stimulation. induction, % at 25 µM. hit rate 0.83% among 260,000. Prostaglandin E2 receptor EP2 subtype (Homo sapiens), P43116. AID 940, 2007;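 active means compounds whose cAMP rise, as percent of the full-agonist control response, exceeds 60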;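 further: rat C6 glioma line stably carrying human EP2 under a CMV promoter; the protocol text gives 20 µM as final concentration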
S1P4 ag – S1P4 receptor agonists, primary screen, cell-based; Sphingosine 1-phosphate receptor 4 (Homo sapiens), O95977; S1P4-expressing cell line, agonist reporter assay; activation, % at 4.98 µM; hit rate 0.35% among 220,000; in the data active means activation above about 11%
Target sequence (O95977 whole entry, looked up): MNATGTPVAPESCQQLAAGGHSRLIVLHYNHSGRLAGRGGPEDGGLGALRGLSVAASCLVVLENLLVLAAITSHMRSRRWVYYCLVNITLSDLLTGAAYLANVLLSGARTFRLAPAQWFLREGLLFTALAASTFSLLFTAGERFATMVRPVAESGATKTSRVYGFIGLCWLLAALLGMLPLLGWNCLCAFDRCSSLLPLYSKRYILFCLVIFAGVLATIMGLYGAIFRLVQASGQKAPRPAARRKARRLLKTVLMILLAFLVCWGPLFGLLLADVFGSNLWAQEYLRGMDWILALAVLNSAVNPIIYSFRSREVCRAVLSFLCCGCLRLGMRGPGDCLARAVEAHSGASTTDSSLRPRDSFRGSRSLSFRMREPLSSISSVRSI
S1P4 antagonist – S1P4 receptor antagonists, primary screen, cell-based | Sphingosine 1-phosphate receptor 4 (Homo sapiens), O95977 | inhibition, % at 4.98 µM | S1P4-expressing cells, antagonist mode, reporter read-out | AID 1510, 2009 | hit rate 0.26% among 220,000; in the data active means inhibition above about 29%
PGE2 EP2 inh – human EP2 receptor antagonists, primary screen, TR-FRET cAMP, C6 glioma cells; C6 glioma cells expressing human EP2; cells stimulated with saturating PGE2; AID 1422, 2008; hit rate 0.52% among 260,000; Prostaglandin E2 receptor EP2 subtype (Homo sapiens), P43116; inhibition, % at 25 µM;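 active means percent inhibition above 40 after rounding to a whole number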;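 further: rat C6 glioma host cells with rolipram phosphodiesterase inhibitor present; the protocol text gives 20 µM as final concentration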
Of the large screens only hits and unclear results are named; the others gave an inactive call; ! = not confirmed by another sample. Most compounds without a hit are left out; they make up all but 2% or so of the library.

N#Cc1cn(Cc2ccccc2)c2ccccc12	EP2 modulator 63
CCOP(=O)(OCC)c1nc(/C=C/c2ccccc2)oc1NCc1ccc(OC)cc1	none (no result: S1P3 antagonist)
CCOC(=O)c1sc(NC(=O)c2ccccc2F)c(C#N)c1C	none (no result: S1P3 antagonist, S1P4 ag, S1P4 antagonist)
CCOc1ccccc1NC(=O)CSc1ncnc2sc3c(c12)CCC(C)C3 (centres undefined)	EP2 modulator 65 (no result: S1P3 antagonist, S1P4 ag, S1P4 antagonist)
CC[n+]1c(/C=C/c2ccc(N(C)C)cc2)ccc2ccccc21	PGE2 EP2 inh 66
N#Cc1ccc(OC(=O)c2ccc(N=C(N)N)cc2)cc1	PGE2 EP2 inh 75 (no result: S1P3 antagonist, S1P4 ag, S1P4 antagonist)
Cc1nn(CC(=O)NCCc2ccccc2Cl)c(=O)c2cc3sccc3n12	none (no result: S1P3 antagonist, S1P4 ag, S1P4 antagonist, PGE2 EP2 inh)
CN1[C@@H](c2ccccc2)CC(=NO)C[C@H]1c1ccccc1	PGE2 EP2 inh 42 (no result: S1P3 antagonist, S1P4 ag, S1P4 antagonist)
O=C(NC(Cc1ccccc1)C(=O)O)/C(=C\c1ccc(Cl)cc1)NC(=O)c1ccccc1 (centres undefined)	none
O=C1CCCC(O)=C1C(C#Cc1ccccc1)C1=C(O)CCCC1=O	PGE2 EP2 inh 43
CC[n+]1ccc(/C=C/c2ccc(N(C)C)cc2)c2ccccc21	PGE2 EP2 inh 96
CCc1ccc(N(CC(=O)N2CCC(C)CC2)S(C)(=O)=O)cc1	none (no result: S1P3 antagonist, S1P4 ag, S1P4 antagonist)
CCCCOc1ccc(S(=O)(=O)n2c(C)nc3ccccc32)cc1	none
CCNc1nc(NC(C)C)nc(SCCOC(=O)c2ccccc2)n1	EP2 modulator 61
CCOC(=O)c1sc2nccc(N(C)C)c2c1N=CNOC	none (no result: S1P3 antagonist)
OCCN1CCN(c2ncnc3ccc(Br)cc23)CC1	S1P3 antagonist 102
CC(=O)N1Cc2cc([N+](=O)[O-])ccc2Oc2ccccc21	none
O=C(CSc1nnc(Cc2ccccc2)o1)Nc1ccc(Cl)cn1	none (no result: S1P3 antagonist, S1P4 ag, S1P4 antagonist)
Cc1ccc2[nH]c(C)cc(=S)c2c1	EP2 modulator 75!
O=C(C1CCCC1)N1CCC(Cn2nc(-c3ccco3)ccc2=O)CC1	none (no result: S1P3 antagonist, S1P4 ag, S1P4 antagonist, PGE2 EP2 inh)
CCOc1ccccc1NC(=O)CSc1nc(C)nc2sc(C)c(C)c12	EP2 modulator 73 (no result: S1P3 antagonist, S1P4 ag, S1P4 antagonist)
CN1CCc2c(sc3c2C(=O)NC(c2ccc4c(c2)OCO4)N3)C1 (centres undefined)	PGE2 EP2 inh 41 (no result: EP2 modulator, S1P4 ag, S1P4 antagonist)
Cc1ccc(S(=O)(=O)NCc2c(Cl)cccc2Oc2ccccc2)cc1	EP2 modulator 69
O=C1c2ccccc2C(=O)c2c(Nc3cc4c5c(ccc6c7ccc8c9c(cc(Nc%10cccc%11c%10C(=O)c%10ccccc%10C%11=O)c(c3c56)c97)-c3ccccc3C8=O)C(=O)c3ccccc3-4)cccc21	PGE2 EP2 inh 44 (no result: S1P3 antagonist, S1P4 ag, S1P4 antagonist)
COc1ccccc1-n1c(C)ccc1C	none (no result: S1P3 antagonist, S1P4 ag, S1P4 antagonist)
N#Cc1c(Cl)c(Cl)c2nnc(-c3ccc(Br)cc3)n2c1Cl	PGE2 EP2 inh 118 (no result: S1P3 antagonist)
S=c1nc[nH]c2c1[nH]c1ccc(Cl)cc12	EP2 modulator 61
Cc1ccc2c(c1)C(=O)CC1(CCN(C(=O)c3ccc(F)c(F)c3)CC1)O2	none (no result: S1P3 antagonist, S1P4 ag, S1P4 antagonist)
O=S(=O)(c1ccc(S(=O)(=O)N2CCN(c3ccccc3F)CC2)cc1)N1CCCCCC1	none (no result: S1P3 antagonist, S1P4 ag, S1P4 antagonist)
COc1cc2nc(N(C)CCCNC(=O)C3CCCO3)nc(N)c2cc1OC (centres undefined)	none
CCc1nnc(NC(=O)CSc2nc(-c3ccc(Cl)cc3)cs2)s1	none (no result: S1P3 antagonist, S1P4 ag, S1P4 antagonist)
Fc1cccc(NC(=S)NCCc2ccccc2)c1	none
CN(c1cnn(-c2ccccc2)c(=O)c1Cl)n1cccc1	none
COc1ccc(-c2noc(COc3ccc4c(c3)OCO4)n2)cc1	PGE2 EP2 inh 99
C=CCSc1nc2ccccc2c(=O)n1CCc1ccccc1	EP2 modulator 70 (no result: S1P3 antagonist, S1P4 ag, S1P4 antagonist)
O=C(CN1CCOCC1)Nc1sc2c(c1C(=O)c1cccc(F)c1)CCC2	EP2 modulator 68 (no result: S1P3 antagonist, S1P4 ag, S1P4 antagonist)
CCOC(=O)c1c(NC(=O)COc2cccc3c2CCN(CC)C3=O)sc2c1CCC2	EP2 modulator 64
Cc1ccc(C)c(NC(=O)c2cc(-c3ccccc3)nn2-c2ccccc2)c1	EP2 modulator 64
COC(=O)c1sc2ncn(Cc3ccc(Cl)cc3)c(=O)c2c1C	none (no result: S1P3 antagonist, S1P4 ag, S1P4 antagonist)
Cc1cnc(C(=O)N[C@H](Cn2nnc3ccccc32)C(C)C)cn1	none (no result: S1P3 antagonist, S1P4 ag, S1P4 antagonist)
COc1ccc2cc(C(=O)N3CCC(C(=O)c4nccs4)CC3)[nH]c2c1	none (no result: S1P3 antagonist, S1P4 ag, S1P4 antagonist, PGE2 EP2 inh)
CC1Cc2nc(SCC(=O)NC3CCCCC3)n(C)c(=O)c2S1 (centres undefined)	PGE2 EP2 inh 98

Source: PubChem BioAssay
